Compounds without any hit were thinned out: in the full panel of roughly 79,000, 15% have a hit. Calls of active or inactive are those of the source. Cut-off read from the data, not from the text of the source: active = growth inhibition above about 70%; inactive = the rest.
How the values were obtained:
[1] = NCI Yeast Anticancer Drug Screen. Data for the rad50 strain (AID 155);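 note: 0% = growth of vehicle-only cultures of the same strain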; conditions: S. cerevisiae rad50 strain growth inhibition; at 50.0 µM; active compounds read high
In short: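 Yeast carrying a defined DNA repair defect were exposed to test compounds, and growth was compared with vehicle-treated controls to give percent inhibition.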

[2] = NCI Yeast Anticancer Drug Screen. Data for the mec2-1 strain (AID 157); conditions: S. cerevisiae mec2-1 strain, at 50.0 µM, active compounds read high
In short: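 Cells of the genetically defined mec2-1 yeast strain are incubated with test compound. Inhibition of growth is calculated against vehicle-treated controls.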

[3] = NCI Yeast Anticancer Drug Screen. Data for the sgs1 mgt1 strain (AID 161);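 note: 0% = growth of cultures given vehicle only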; conditions: S. cerevisiae sgs1 mgt1 strain, at 50.0 µM, active compounds read high
In short: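 Inhibition of yeast growth, normalised to vehicle-treated controls, is reported for a strain bearing genetic alterations in DNA damage repair.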

[4] = NCI Yeast Anticancer Drug Screen. Data for the cln2 rad14 strain (AID 165);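 note: 0% = growth equal to vehicle treated cultures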; conditions: S. cerevisiae cln2 rad14 strain, at 50.0 µM, active compounds read high
In short: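 The screen exposed genetically defined yeast (cln2 rad14) to test compounds and scored growth inhibition relative to vehicle-treated controls.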

[5] = NCI Yeast Anticancer Drug Screen. Data for the bub3 strain (AID 167); conditions: S. cerevisiae bub3 mutant strain, at 50.0 µM, active compounds read high
In short: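 Compounds were applied to a genetically altered yeast strain carrying a cell-cycle control defect. Growth inhibition was scored against vehicle-treated controls.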

[6] = NCI Yeast Anticancer Drug Screen. Data for the mlh1 rad18 strain (AID 175); conditions: S. cerevisiae mlh1 rad18 strain growth inhibition; at 50.0 µM; active compounds read high
In short: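 Compound-treated yeast growth, normalised to vehicle controls. Strain bears defined DNA repair mutations.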

Measured: growth inhibition

N#CCc1ccccc1S(=O)(=O)O
inactive: [1] 13.3% | [2] -0.75% | [3] -3.45% | [4] -9.75% | [5] 5.05% | [6] 0.25%

COC(=O)CC(C(C(=O)OC)C(=O)OC)N1C(=O)OC(c2ccccc2)C1c1ccccc1 (stereo unspecified)
inactive: [1] 7.75% | [2] -10.5% | [3] -2.95% | [4] 9.4% | [5] -18% | [6] 3.4%

Cc1c([N+](=O)[O-])ccc2c(NCCCN(C)C)ccnc12
inactive: [1] -2.5% | [2] -5.65% | [3] -5.35% | [4] -6.4% | [5] -14.3% | [6] -36.4%

COc1ccc(CC#N)c(OCc2ccccc2)c1
inactive: [1] 2.35% | [2] 8.3% | [3] -10.2% | [4] 3.55% | [5] 1.8% | [6] -17.5%

CCOC(=O)/C(C#N)=C/Nc1c(C)n(C)n(-c2ccccc2)c1=O
inactive: [1] 0.95% | [2] 10.3% | [3] 6.75% | [4] 16.4% | [5] -0.85% | [6] 13.6%

C/C(=N\NC(=O)c1cccnc1)c1cccc(/C(C)=N/NC(=O)c2cccnc2)n1.CC(=O)[O-].CC(=O)[O-].[Zn+2]
inactive: [1] -5.45% | [2] 5.15% | [3] -2.6% | [4] -15.2% | [5] -6.1% | [6] -4%

Cc1ccc(NC(=S)/N=C/c2c(O)[nH]c(=O)[nH]c2=O)c(C)c1
inactive: [1] -9.4% | [2] -20.4% | [3] -15.8% | [4] -4.85% | [5] -24.5% | [6] 2.05%

CSCc1cc(C)ccc1NC(C)=O
inactive: [1] 0.5% | [2] -7.85% | [3] -0.75% | [4] -16.5% | [5] -13.2% | [6] 10.8%

CC1C(O)CC2(C(C)C)CC12 (stereo unspecified)
inactive: [1] 4.85% | [2] -0.25% | [3] -8.7% | [4] 12.3% | [5] -18.1% | [6] -10.4%

N#CC(CCc1ccccc1)(c1ccccc1)c1ccccc1
inactive: [1] -15.5% | [2] -9.05% | [3] -5.85% | [4] -45.5% | [5] 9.5% | [6] -15.7%

C(=C\C1OCCO1)/c1ccccc1
inactive: [1] 14.4% | [2] 0.45% | [3] 7.25% | [4] -2.4% | [5] 18.1% | [6] -3%

CCOC(=O)c1c(C)[nH]c(-c2csc(N)n2)c1C
inactive: [1] -5.3% | [2] -1.65% | [3] 21.4% | [4] -55.7% | [5] -9.35% | [6] -14.8%

Cc1ccc(NC(=O)CC#N)c(C)c1
inactive: [1] -11.8% | [2] -10.2% | [3] -17.9% | [4] -40.9% | [5] -0.7% | [6] 4%

C=CCc1cc(C(C)=O)ccc1O
inactive: [1] 2.75% | [2] -14.5% | [3] -9.75% | [4] -19.2% | [5] -8.95% | [6] -11.7%

CC1(C)C(c2ccccc2)C12CCC1(C2=O)C(c2ccccc2)C1(C)C (stereo unspecified)
inactive: [1] -41.8% | [2] -27.8% | [3] -36% | [4] -6.8% | [5] -16.9% | [6] -52.4%

O=C1OC2C(O)COC2(O)C1(O)Cc1c[nH]c2ccccc12 (stereo unspecified)
inactive: [1] 14.1% | [2] -6.4% | [3] -5.45% | [4] 0.5% | [5] 3.35% | [6] -11.2%

O=C1OCC(O)C(O)C(O)C(O)C1O (stereo unspecified)
inactive: [1] 36.1% | [2] 27.3% | [3] 26.2% | [4] 21.1% | [5] 38.4% | [6] 39.7%

CCOC(=O)NC(CI)(c1ccccc1)c1ccccc1
inactive: [1] 20.9% | [2] 10.2% | [3] 3.55% | [4] 7.2% | [5] -0.25% | [6] 14.6%

Nc1nc(-c2ccco2)cc(-c2ccc(CO)o2)n1
inactive: [1] -21.8% | [2] 3.5% | [3] -10.2% | [4] 8.25% | [5] 16% | [6] 3.9%

COC(=O)C[CH2][Ge]([CH3])([CH3])[S]c1ccccc1
inactive: [1] 52.9% | [2] 27.1% | [3] 34.1% | [4] 4.3% | [5] 15.4% | [6] 18.1%

Cc1cc(=O)[nH]cn1
inactive: [1] 0.25% | [2] 6.2% | [3] -7.2% | [4] 7.45% | [5] 19.8% | [6] -4.9%

COc1cccc(C2c3cc4c(cc3OC(C)(N3CCCC3)C2C)OCO4)c1OC (stereo unspecified)
inactive: [1] -4% | [2] -4.7% | [3] -4.8% | [4] -4.25% | [5] -13.5% | [6] 12.1%

O=C(Cc1cccc2ccccc12)NO
inactive: [1] 18.3% | [2] 5.05% | [3] 6.7% | [4] -32.3% | [5] -28.4% | [6] 11.6%

O=C(N/N=C/c1ccc(Cl)cc1Cl)c1cccc2ccccc12
inactive: [1] 8.2% | [2] -6.3% | [3] -15% | [4] -5.6% | [5] 11.6% | [6] 3.1%

O=c1[nH]c2ccccc2c(=O)n2cccc12
inactive: [1] 10.4% | [2] 23.6% | [3] 7.8% | [4] -7.5% | [5] -5.75% | [6] 1.9%

C[C@H]1C(=O)OCN1C(=O)OCc1ccccc1
inactive: [1] 0.05% | [2] 16.4% | [3] 12.3% | [4] -6% | [5] 12.6% | [6] -0.5%

Cc1[nH]c(N)nc(=S)c1CCC(C)C
inactive: [1] -16.6% | [2] -9.7% | [3] -1.05% | [4] -100% | [5] -1.55% | [6] 17.2%

Cc1ccnc(C2=C(O)c3ccccc3C2=O)c1
inactive: [1] 20% | [2] 0.1% | [3] -9.75% | [4] 1.15% | [5] -2.8% | [6] 12.8%

COC(=O)/C=C1/CC[C@H]2[C@@H]3CCC4=CC(=O)CC[C@]4(C)[C@H]3C(=O)C[C@]12C
inactive: [1] 42.5% | [2] 6.35% | [3] 14.3% | [4] -28% | [5] 14.2% | [6] 33.2%

CCC1=CC(C=O)N(C(C)=O)c2ccccc21 (stereo unspecified)
inactive: [1] -2.85% | [2] 7.8% | [3] 7.2% | [4] 2.1% | [5] 1.95% | [6] -2.5%

COC(=O)c1ccc(CSc2ccccc2NC(=S)Nc2cccc(SC)c2)o1
inactive: [1] -15.2% | [2] -38.8% | [3] -18.6% | [4] 5.9% | [5] -31.9% | [6] -26.6%

CN(C)C(=O)Nc1cccc(OS(=O)(=O)N(C)C)c1
inactive: [1] 5.4% | [2] 26.1% | [3] 23.2% | [4] -18.6% | [5] 22.9% | [6] 12.6%

COC(=O)c1ccc(Cc2ccc(C(=O)OC)o2)o1
inactive: [1] -9.05% | [2] 9.2% | [3] -5.25% | [4] -25.4% | [5] -8.35% | [6] -13.8%

Nc1nc(NCCCc2ccccc2)c(N)c(=O)[nH]1
inactive: [1] 5.1% | [2] 16.9% | [3] 6.55% | [4] -3.1% | [5] 31.6% | [6] 7.6%

CC(C)(c1ccc(O)c([N+](=O)[O-])c1)c1ccc(O)c([N+](=O)[O-])c1
inactive: [1] -2.65% | [2] -2.75% | [3] -4.6% | [4] -26.4% | [5] -2.9% | [6] 7.2%

C=CCOC(=O)NC(Cc1ccc(O)cc1)C(=O)O (stereo unspecified)
inactive: [1] -0.05% | [2] -4.85% | [3] 4.5% | [4] 3.65% | [5] -10.8% | [6] -2.45%

CCCCCCCCCCCCCCCC[N+]1(CC)CCSCC1
active: [1] 96.6% | [2] 97.9% | [3] 97.2% | [4] 97.5% | [5] 97.1% | [6] 97.8%

O=c1oc2ccc3ccccc3c2cc1-c1c[nH]c2ccccc12
inactive: [1] 10.7% | [2] 10% | [3] 15.2% | [4] 11.6% | [5] 6.05% | [6] 7.05%

C=CCc1c(Cl)nc(Cl)nc1Cl
inactive: [1] -14.8% | [2] 22.6% | [3] 10.3% | [4] -69.2% | [5] 7.1% | [6] -23.6%

O=[N+]([O-])c1ccc(C=Nc2ccccc2)cc1
inactive: [1] 41.1% | [2] 24.1% | [3] 30.9% | [4] 11.9% | [5] 1% | [6] 26.4%

NC(=O)/N=N/C(N)=O
inactive: [1] 10.8% | [2] -1.05% | [3] 13.6% | [4] 15.2% | [5] 21.1% | [6] 27.7%

Reference: PubChem BioAssay (NCI)
